The text below walks through data of PubChem BioAssay (NCI).

The panel holds about 83,000 compounds, 20% with a hit somewhere; the sample as a whole holds those more often.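 Values shown are percent growth following 48 h exposure of cells in 96-well plates to a single concentration of compound; below 10 was considered active.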 Values without a mark were called inactive. Activity calls are given as the source filed them.

Assay in all cases: NCI-60 one-dose screen, 48 h (100 = growth as untreated, 0 = no growth, -100 = all killed)
Holding throughout (details): 10 µM unless noted

For assay [1], the system named is T-47D breast.
Assay [2] deals with BT-549 breast.
Assay [3] concerns MDA-MB-435 melanoma.
Assay [4] deals with SW-620 colon.
For assay [5], the system named is MCF7 breast.
Assay [6] has as its system HCT-116 colon.
Assay [7] deals with HCC-2998 colon.
Assay [8] deals with KM12 colon.

Regarding `NNCCc1ccc(NC(=O)CCCc2ccc(/C=C/C(=O)NO)cc2)cc1`, the growth in assay [1] was -5.44% (active); in assay [2], 44.9%; in assay [3], 66%; in assay [4], 43.3%; in assay [5], 30.8%; in assay [6] it was 35.3%. Also, the values for the growth in assay [7] and in assay [8] were 95.5% and 57.1%, respectively.

Take `C=C(C)C1CC(O)C2(C)CCCC3C2C1CC(C)C3(C)CC/C(C)=C/C(O)C1CCC(=O)c2c(OC)cc(OC)cc21` (stereo not drawn): the growth in assay [1] was 37.2%; in assay [2] it was 60.4%; in assay [3], 41.7%; in assay [4] it was 47.1%; in assay [5] it was 30.1%; in assay [6], 28.5%. Moreover, the values for the growth in assay [7] and in assay [8] were 76.9% and 40.9%, respectively.

`CN1CCN(Cc2ccc(NC(=O)c3cncc(C#Cc4cncn5ccnc45)c3)cc2C(F)(F)F)CC1`: the growth in assay [1] is 98.9%; in assay [2] it was 60.8%; in assay [3], 36.2%; in assay [4], 32.2%; in assay [5], 55.9%; in assay [6] it was 7.73% (active). The growth in assay [7] was 47.6%; in assay [8] it was 19.7%.

As for `N#CN1CCC[C@H]1C(=O)N1CCc2c(-c3[nH]nc4ncccc34)cccc21`, the growth in assay [1] was 13%; in assay [2], -37.6% (active); in assay [3], -61.6% (active); in assay [4], 15.1%; in assay [5], 5.76% (active); in assay [6] it was -19.6% (active). The growth in assay [7] was -6.99% (active); in assay [8], -14% (active).

As for `O=C(CN(C(=O)Cn1c(=O)n2nnnc2c2ccccc21)c1ccccc1C(F)(F)F)Nc1ccc(C(F)(F)F)cc1`, the growth is 101% in assay [1]; 95.7% in assay [2]; 105% in assay [3]; 105% in assay [4]; 96.1% in assay [5]; 95.5% in assay [6]. The growth in assay [7] is 106%; in assay [8] it was 110%.

For the compound `COc1cc2nc(N3CCCC3)nc(NCc3ccccc3)c2cc1OC`, the growth in assay [1] is 7.79% (active); in assay [2], 70.5%; in assay [3], 6.99% (active); in assay [4], 55.9%; in assay [5] it was 29.4%; in assay [6], 28.2%. Besides, the growth was 55.4% in assay [7] and 96.3% in assay [8].

`CC(=O)O[C@H]1CC[C@]2(C)[C@H]3CC=C4[C@@H]5CC(C)(C)CC[C@]5(C(=O)NCCNCCNCCN)CC[C@@]4(C)[C@]3(C)CC[C@H]2C1(C)C`: the growth is -15.1% (active) in assay [1]; 87.2% in assay [2]; 9.05% (active) in assay [3]; -83.1% (active) in assay [4]; -85.9% (active) in assay [5]; -80.8% (active) in assay [6]. The values for the growth in assay [7] and in assay [8] were 1.19% (active) and 85.3%, respectively.

For `C#CC(F)(F)[C@]1(O)CC[C@H]2[C@@H]3CCC4=CC(=O)CCC4=C3[C@@H](c3ccc(C4CC4)cc3)C[C@@]21C`, the growth is 17.5% in assay [1]; 73.1% in assay [2]; 85.1% in assay [3]; 18.5% in assay [4]; 36.9% in assay [5]; 75.8% in assay [6]. Further, the growth in assay [7] was 92%; in assay [8], 6.36% (active).

Consider `COc1ccc(S(=O)(=O)N2CC3(COC3)C2)cc1NC(=O)c1[nH]c(C)c2c1CCCCC2=O`, for which the growth in assay [1] was 37%; in assay [2], 73.3%; in assay [3], 45.5%; in assay [4], 72.9%; in assay [5], 21.9%; in assay [6], 51.7%. Moreover, the growth was 58.7% in assay [7] and 54.6% in assay [8].

For the compound `CC(O)CN(CC(C)O)c1ccc2c(c1)Cc1cc([N+](=O)[O-])ccc1-2` (stereo not drawn), the growth was 109% in assay [1]; 101% in assay [2]; 98.7% in assay [3]; 99% in assay [4]; 99.2% in assay [5]; 89.6% in assay [6]. The growth is 95.1% in assay [7] and 85.3% in assay [8].

With `COc1ccc(C2C(C#N)=C(N)Oc3n[nH]c(-c4cccs4)c32)cc1I` (stereo not drawn), the growth in assay [1] is 94.4%; in assay [2], 92.1%; in assay [3] it was 66.7%; in assay [4] it was 83.8%; in assay [5], 69.4%; in assay [6] it was 91.9%. Further, the growth in assay [7] was 95.9%; in assay [8], 86.2%.

In the case of `O=S(=O)(Nc1ccc(Cl)c(F)c1)c1ccc(-c2cnc(C3CC3)o2)cc1`, the growth in assay [1] is 27.8%; in assay [2], 27.5%; in assay [3] it was 3.28% (active); in assay [4], 17.9%; in assay [5], 13%; in assay [6], 23.1%. Further, the growth in assay [7] was 41.5%; in assay [8] it was 38.4%.

As to `CCCCn1c(-c2ccc(C(=O)O/N=C(\N)c3ccc4ccccc4c3)cc2)nc(-c2ccccc2)c1-c1ccccc1`, the growth was 46.2% in assay [1]; 87.9% in assay [2]; 85.1% in assay [3]; 80.1% in assay [4]; 61.2% in assay [5]; 60.8% in assay [6]. Also, the results for the growth in assay [7] and in assay [8] were 95.8% and 76.7%, respectively.

For the compound `COc1cc(-c2nn(C)nc2-c2cc3ccccc3s2)cc(OC)c1OC`, the growth in assay [1] was 56.5%; in assay [2] it was 18.8%; in assay [3], -41% (active); in assay [4], 26.7%; in assay [5], 17%; in assay [6], 15.9%. Moreover, the values for the growth in assay [7] and in assay [8] were 49.4% and 19.5%, respectively.

Consider `COc1cc(CNc2oc(-c3ccccc3)c(-c3ccccc3)c2C#N)cc(CN2CCN(C)CC2)c1O`, for which the growth was 74% in assay [1]; 76.4% in assay [2]; 40.5% in assay [3]; 31.8% in assay [4]; 14.9% in assay [5]; 36.7% in assay [6]. The values for the growth in assay [7] and in assay [8] were 37.4% and 66.7%, respectively.

For `Cn1cc(-c2nonc2-c2cn(C)c3ccc(F)cc23)c2ccccc21`, the growth was 37.3% in assay [1]; 56.1% in assay [2]; -26% (active) in assay [3]; 22% in assay [4]; 21.3% in assay [5]; 11.6% in assay [6]. Further, the growth in assay [7] was 25.9%; in assay [8], 14.7%.
